Experimental findings from PubChem BioAssay (EPA / NIEHS) are described below.

Several values for one entry are separate records, joined by “and”; a condition that tells them apart may be missing. Equal values may be shown once. Results filed as inconclusive are left out. Some compounds were tested as several samples or in several runs, with calls that do not always agree. Activity calls are given as the source filed them. How the source made its calls: active means hit-call score of the fitted dose curve at least 0.9, where 1 is the maximum; inconclusive means response in the unintended direction; inactive means score below 0.9.

human Opioid Receptor Mu (Opiate Mu), OPRM1 (gene 4988), sequence (P35372 whole entry, looked up): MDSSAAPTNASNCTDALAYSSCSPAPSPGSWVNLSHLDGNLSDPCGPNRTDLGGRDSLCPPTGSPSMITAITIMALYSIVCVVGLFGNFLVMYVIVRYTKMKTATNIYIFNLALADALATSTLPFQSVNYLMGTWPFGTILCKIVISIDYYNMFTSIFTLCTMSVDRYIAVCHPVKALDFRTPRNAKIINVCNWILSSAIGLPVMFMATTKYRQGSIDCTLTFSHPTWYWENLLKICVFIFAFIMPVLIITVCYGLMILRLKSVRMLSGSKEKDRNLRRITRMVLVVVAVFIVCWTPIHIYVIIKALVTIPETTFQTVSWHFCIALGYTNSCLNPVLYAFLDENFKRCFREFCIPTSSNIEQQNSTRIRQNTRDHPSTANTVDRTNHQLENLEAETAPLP

For this experiment, the target named is human Opioid Receptor Mu (Opiate Mu), OPRM1 (gene 4988) (UniProt P35372). The experiment is described as follows: NVS_GPCR_hOpiate_mu: NovaScreen (NVS) G Protein-Coupled Receptor Assay for human Opioid Receptor Mu (Opiate Mu) (AID 2283290).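 Further: hits lower bound tracer signal versus DMSO meaning displacement of the ligand.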 The essentials:
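Here, radioligand binding to CHO-extracted receptor was measured after 2.5 h using filter-based scintillation detection. Initial single-concentration screening used 25 uM in duplicate with plate controls; confirmed actives went to concentration-response testing.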
On to `CC(C)(C)C(O)/C(=C\c1ccc(Cl)cc1Cl)n1cncn1` (stereo not drawn), for which the outcome was inactive.

By AC50 is commonly meant the midpoint of the concentration-response curve, whichever way the signal moves. For `O=C1c2ccccc2C(=O)N1SC(Cl)(Cl)Cl`, the half-maximal activity concentration (AC50) is 6.04 µM (active).

As to `CC[C@H](C)[C@H]1O[C@]2(C=C[C@@H]1C)C[C@@H]1C[C@@H](C/C=C(\C)[C@@H](O[C@H]3C[C@H](OC)[C@@H](O[C@H]4C[C@H](OC)[C@@H](O)[C@H](C)O4)[C@H](C)O3)[C@@H](C)/C=C/C=C3\CO[C@@H]4[C@H](O)C(C)=C[C@@H](C(=O)O1)[C@]34O)O2` (tested in a mixture with another compound), the AC50 is 9.27 µM (active).

Take `CCCN(CCOc1c(Cl)cc(Cl)cc1Cl)C(=O)n1ccnc1`: the AC50 is 10.5 µM (active).

`Oc1cc(Cl)ccc1Oc1ccc(Cl)cc1Cl`: the concentration at half-maximal activity (AC50) was 19.9 µM (active) and 7.86 µM (active) and 15.6 µM (active); the molecule was called inactive.

In the case of `Oc1ccc(Cl)cc1Cc1ccccc1`, the AC50 was 16.5 µM (active) [middle of 6 runs] and the result was inactive.
